Experimental data published in the supplement of paper PMC8728848.
This excerpt belongs to a sample that is enriched for the strongest signals.

Assays:
Assay in all cases: glycan array binding signal (z-score within array); higher = stronger binding
Details in all cases: glycan notation: IUPAC condensed, linker removed
[1] = molecular target: Fuc(a1-2)Gal(b1-3)GalNAc(a1-3)[Fuc(a1-2)]Gal(b1-4)GlcNAc
Procedure, shortened: (§1)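 Arrays were curated from the Consortium for Functional Glycomics database, 3228 in total, and kept only where the protein sequence was available. Binding is expressed as a within-array Z-score. This score was averaged across arrays of the same protein sequence at different concentrations or buffers and across linkers, and negative values can be read as non-binding.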

[2] = molecular target: Fuc(a1-2)Gal(b1-3)GlcNAc(b1-3)[Fuc(a1-2)Gal(b1-3)GlcNAc(b1-6)]GalNAc
Procedure, shortened: as §1

[3] = molecular target: Fuc(a1-2)Gal(b1-4)[Fuc(a1-3)]GlcNAc(b1-3)Gal(b1-4)[Fuc(a1-3)]GlcNAc(b1-3)Gal(b1-4)[Fuc(a1-3)]GlcNAc
Procedure, shortened: as §1

[4] = molecular target: Fuc(a1-2)Gal(b1-4)[Fuc(a1-3)]GlcNAc(b1-3)[Neu5Ac(a2-6)Gal(b1-4)GlcNAc(b1-6)]Gal(b1-4)Glc
Procedure, shortened: as §1

Fuc(a1-2)Gal6S(b1-4)Glc = molecular target: Fuc(a1-2)Gal6S(b1-4)Glc
Procedure, shortened: as §1

[5] = molecular target: Fuc(a1-2)[Gal(a1-3)]Gal(b1-3)GalNAc
Procedure, shortened: as §1

[6] = molecular target: Fuc(a1-2)[Gal(a1-3)]Gal(b1-3)GlcNAc(b1-2)Man(a1-3)[Fuc(a1-2)[Gal(a1-3)]Gal(b1-3)GlcNAc(b1-2)Man(a1-6)]Man(b1-4)GlcNAc(b1-4)GlcNAc
Procedure, shortened: as §1

[7] = molecular target: Fuc(a1-2)[Gal(a1-3)]Gal(b1-4)GlcNAc(b1-3)[Fuc(a1-2)[Gal(a1-3)]Gal(b1-4)GlcNAc(b1-6)]GalNAc
Procedure, shortened: as §1

[8] = molecular target: Fuc(a1-2)[Gal(a1-3)]Gal(b1-4)[Fuc(a1-3)]GlcNAc(b1-3)GalNAc
Procedure, shortened: as §1

[9] = molecular target: Fuc(a1-2)[GalNAc(a1-3)]Gal(b1-3)GlcNAc
Procedure, shortened: as §1

[10] = molecular target: Fuc(a1-3)[Gal(b1-4)]GlcNAc(b1-2)Man
Procedure, shortened: as §1

[11] = molecular target: Fuc(a1-3)[Gal(b1-4)]GlcNAc(b1-6)GalNAc
Procedure, shortened: as §1

[12] = molecular target: Fuc(a1-3)[GalNAc(b1-4)]GlcNAc
Procedure, shortened: as §1

[13] = molecular target: Gal(a1-3)Gal(b1-4)GlcNAc(b1-3)GalNAc
Procedure, shortened: as §1

[14] = molecular target: Gal(a1-3)[Gal(a1-4)]Gal(b1-4)GlcNAc
Procedure, shortened: as §1

[15] = molecular target: Gal(b1-3)GalNAc(a1-3)[Fuc(a1-2)]Gal(b1-4)GlcNAc
Procedure, shortened: as §1

[16] = molecular target: Gal(b1-3)GlcNAc(b1-2)[Gal(b1-3)GlcNAc(b1-6)]Man(a1-6)[Gal(b1-3)GlcNAc(b1-2)Man(a1-3)]Man(b1-4)GlcNAc(b1-4)GlcNAc
Procedure, shortened: as §1

[17] = molecular target: Gal(b1-3)GlcNAc(b1-6)GalNAc
Procedure, shortened: as §1

[18] = molecular target: Gal(b1-3)[Fuc(a1-4)]GlcNAc(b1-6)GalNAc
Procedure, shortened: as §1

[19] = molecular target: Gal(b1-4)GalNAc(a1-3)[Fuc(a1-2)]Gal(b1-4)GlcNAc
Procedure, shortened: as §1

[20] = molecular target: Gal(b1-4)GlcNAc(b1-2)Man(a1-6)Man(b1-4)GlcNAc(b1-4)GlcNAc
Procedure, shortened: as §1

[21] = molecular target: Gal(b1-4)GlcNAc(b1-3)Gal(b1-4)GlcNAc(b1-2)Man(a1-3)[Gal(b1-4)GlcNAc(b1-3)Gal(b1-4)GlcNAc(b1-2)Man(a1-6)]Man(b1-4)GlcNAc(b1-4)GlcNAc
Procedure, shortened: as §1

[22] = molecular target: Gal(b1-4)GlcNAc(b1-3)Gal(b1-4)GlcNAc(b1-2)[Gal(b1-4)GlcNAc(b1-3)Gal(b1-4)GlcNAc(b1-6)]Man(a1-6)[Gal(b1-4)GlcNAc(b1-3)Gal(b1-4)GlcNAc(b1-2)Man(a1-3)]Man(b1-4)GlcNAc(b1-4)GlcNAc
Procedure, shortened: as §1

[23] = molecular target: Gal(b1-4)GlcNAc(b1-3)Gal(b1-4)GlcNAc(b1-2)[Gal(b1-4)GlcNAc(b1-3)Gal(b1-4)GlcNAc(b1-6)]Man(a1-6)[Gal(b1-4)GlcNAc(b1-3)Gal(b1-4)GlcNAc(b1-2)Man(a1-3)]Man(b1-4)GlcNAc(b1-4)[Fuc(a1-6)]GlcNAc
Procedure, shortened: as §1

[24] = molecular target: Gal(b1-4)GlcNAc(b1-3)Gal(b1-4)GlcNAc(b1-3)Gal(b1-4)GlcNAc(b1-3)Gal(b1-4)GlcNAc(b1-2)[Gal(b1-4)GlcNAc(b1-3)Gal(b1-4)GlcNAc(b1-3)Gal(b1-4)GlcNAc(b1-3)Gal(b1-4)GlcNAc(b1-6)]Man(a1-6)[Gal(b1-4)GlcNAc(b1-3)Gal(b1-4)GlcNAc(b1-3)Gal(b1-4)GlcNAc(b1-3)Gal(b1-4)GlcNAc(b1-2)Man(a1-3)]Man(b1-4)GlcNAc(b1-4)[Fuc(a1-6)]GlcNAc
Procedure, shortened: as §1

[25] = molecular target: Gal(b1-4)GlcNAc(b1-3)Gal(b1-4)GlcNAc(b1-3)Gal(b1-4)GlcNAc(b1-3)Gal(b1-4)GlcNAc(b1-3)Gal(b1-4)GlcNAc(b1-2)[Gal(b1-4)GlcNAc(b1-3)Gal(b1-4)GlcNAc(b1-3)Gal(b1-4)GlcNAc(b1-3)Gal(b1-4)GlcNAc(b1-3)Gal(b1-4)GlcNAc(b1-6)]Man(a1-6)[Gal(b1-4)GlcNAc(b1-3)Gal(b1-4)GlcNAc(b1-3)Gal(b1-4)GlcNAc(b1-3)Gal(b1-4)GlcNAc(b1-3)Gal(b1-4)GlcNAc(b1-2)Man(a1-3)]Man(b1-4)GlcNAc(b1-4)[Fuc(a1-6)]GlcNAc
Procedure, shortened: as §1

[26] = molecular target: Gal(b1-4)GlcNAc(b1-6)Gal(b1-4)GlcNAc
Procedure, shortened: as §1

Gal3S(b1-3)GlcNAc = molecular target: Gal3S(b1-3)GlcNAc
Procedure, shortened: as §1

Gal3S4S(b1-4)GlcNAc = molecular target: Gal3S4S(b1-4)GlcNAc
Procedure, shortened: as §1

[27] = molecular target: GalNAc(b1-4)GlcNAc(b1-2)Man(a1-3)[GalNAc(b1-4)GlcNAc(b1-2)Man(a1-6)]Man(b1-4)GlcNAc(b1-4)GlcNAc
Procedure, shortened: as §1

B1: PX9961C-bth-497-22-497 (Bacteroides thetaiotaomicron) (protein)
chain: DWLDLNTTSSVETGQAIVTLDDAQIALNGIYRLASGHSYYGDNYWYYGDCRAADVQARITKGDGKRVSPYYEYNVLASDNLNIVLPWNTVYKVIRQTNNLIQKIESGSIQSSDTKELNRIKSEALVMRGLSLFNLTRLFGMPYTNDKGASLGVPIETSPSDPTHKPSRSTVAQCYEQVVSDMSNALSGLRQETSNGYINYWAAQALLSRVYLNMGEYQKAYDAATDVIKNNGGRYQLYSYEEYPNVWGQDFQSESLFELYITLSEPSGGTGGEGAPMVYANEATVDWNNLILSEDFLNLLNEDPKDVRHCLTKESVIENNTGLPAAAMHEKVYLAKFPGKTGDDPKTNNICIIRLSEVYLNAAEAGLKKGTDIEEAQGYLNDIISRRTTDTSQQVSTETFTLDRILKERRKELVGEGEVFYDYLRNGLAIERKGSWHLETLKASNAQKIEATDLRIALPIPQSEIDANPNIQQNPR
glycan array binding signal (z-score) [1]: -0.6
glycan array binding signal (z-score) [2]: 0.12
glycan array binding signal (z-score) [3]: -0.517
glycan array binding signal (z-score) [4]: -0.648
glycan array binding signal (z-score) (Fuc(a1-2)Gal6S(b1-4)Glc): -0.078
glycan array binding signal (z-score) [5]: -0.3
glycan array binding signal (z-score) [6]: 1.08
glycan array binding signal (z-score) [7]: -0.459
glycan array binding signal (z-score) [8]: -0.284
glycan array binding signal (z-score) [9]: -0.776
glycan array binding signal (z-score) [10]: 1.56
glycan array binding signal (z-score) [11]: 0.511
glycan array binding signal (z-score) [12]: 0.598
glycan array binding signal (z-score) [13]: -0.646
glycan array binding signal (z-score) [14]: 2.48
glycan array binding signal (z-score) [15]: -0.307
glycan array binding signal (z-score) [16]: 14.1
glycan array binding signal (z-score) [17]: -0.427
glycan array binding signal (z-score) [18]: -0.101
glycan array binding signal (z-score) [19]: -0.203
glycan array binding signal (z-score) [20]: -0.302
glycan array binding signal (z-score) [21]: 1.26
glycan array binding signal (z-score) [22]: 2.36
glycan array binding signal (z-score) [23]: 2.08
glycan array binding signal (z-score) [24]: -0.171
glycan array binding signal (z-score) [25]: 7.33
glycan array binding signal (z-score) [26]: -0.211
glycan array binding signal (z-score) (Gal3S(b1-3)GlcNAc): -0.219
glycan array binding signal (z-score) (Gal3S4S(b1-4)GlcNAc): 0.105
glycan array binding signal (z-score) [27]: 1.18
